We go through 2 sequences from publication PMC7862700, “An all-to-all approach to the identification of sequence-specific readers for epigenetic DNA modifications on cytosine”.

Holding throughout (experiment): DAPPL (digital affinity profiling via proximity ligation, sequencing); 10 mM Tris-HCl pH 7.5, 50 mM NaCl, 1 mM DTT, 4% glycerol, room temperature, 30 min; GST-TFs on glutathione beads, 16-mer random dsDNA library, 0.1% formaldehyde crosslink after washing; high values mean tight binding
Conditions in all cases: protein: recombinant; tags: N-terminal GST; dsDNA, one strand shown

For one test, the target named is T1, FLI1 (Homo sapiens, UniProt Q01543 1-452).
T1 sequence: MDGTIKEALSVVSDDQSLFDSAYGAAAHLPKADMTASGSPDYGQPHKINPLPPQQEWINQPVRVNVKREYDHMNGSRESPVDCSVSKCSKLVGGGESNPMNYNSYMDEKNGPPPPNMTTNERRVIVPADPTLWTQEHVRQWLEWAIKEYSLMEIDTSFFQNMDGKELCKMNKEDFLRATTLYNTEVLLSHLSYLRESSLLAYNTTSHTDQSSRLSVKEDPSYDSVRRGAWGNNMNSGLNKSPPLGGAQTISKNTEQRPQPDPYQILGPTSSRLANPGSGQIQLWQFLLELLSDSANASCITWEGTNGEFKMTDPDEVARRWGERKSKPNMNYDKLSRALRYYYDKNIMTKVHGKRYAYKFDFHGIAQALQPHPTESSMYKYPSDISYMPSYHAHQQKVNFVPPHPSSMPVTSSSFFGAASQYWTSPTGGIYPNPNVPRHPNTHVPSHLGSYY
The method in brief:
(§1)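 The binding signal reported is, for every hexamer, its read frequency for a factor over its read frequency for the tag-only sample. Reads came from pools of yeast-expressed, GST-fused human transcription factors on glutathione beads, barcoded with DNA and mixed with that sample, which were incubated with 200 nmole of a random double-stranded 16-mer DNA library in Tris/NaCl/DTT/glycerol buffer at room temperature for 30 min. After washing, the pools were crosslinked with 0.1% formaldehyde, proximity-ligated with BsaI/T4 ligase for 1 h at 37 °C, PCR-amplified and sequenced on an Illumina NextSeq500.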

The target in the next test is T2, ELK1 (Homo sapiens, UniProt P19419 1-428).
T2 sequence: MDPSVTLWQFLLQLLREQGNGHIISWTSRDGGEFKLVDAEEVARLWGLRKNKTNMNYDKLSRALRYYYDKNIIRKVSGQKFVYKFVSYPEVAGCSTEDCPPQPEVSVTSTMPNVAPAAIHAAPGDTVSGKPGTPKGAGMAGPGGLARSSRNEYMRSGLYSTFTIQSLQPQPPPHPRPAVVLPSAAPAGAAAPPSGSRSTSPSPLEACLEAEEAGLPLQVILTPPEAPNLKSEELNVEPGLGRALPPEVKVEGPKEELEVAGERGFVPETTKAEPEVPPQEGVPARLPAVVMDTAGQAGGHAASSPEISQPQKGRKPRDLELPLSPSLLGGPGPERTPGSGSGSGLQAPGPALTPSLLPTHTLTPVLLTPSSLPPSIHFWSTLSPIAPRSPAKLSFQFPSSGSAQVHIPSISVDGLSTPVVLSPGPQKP
The method in brief:
as §1

A further test concerns the target T3, GABPA (Homo sapiens, UniProt Q06546 1-454).
T3 sequence: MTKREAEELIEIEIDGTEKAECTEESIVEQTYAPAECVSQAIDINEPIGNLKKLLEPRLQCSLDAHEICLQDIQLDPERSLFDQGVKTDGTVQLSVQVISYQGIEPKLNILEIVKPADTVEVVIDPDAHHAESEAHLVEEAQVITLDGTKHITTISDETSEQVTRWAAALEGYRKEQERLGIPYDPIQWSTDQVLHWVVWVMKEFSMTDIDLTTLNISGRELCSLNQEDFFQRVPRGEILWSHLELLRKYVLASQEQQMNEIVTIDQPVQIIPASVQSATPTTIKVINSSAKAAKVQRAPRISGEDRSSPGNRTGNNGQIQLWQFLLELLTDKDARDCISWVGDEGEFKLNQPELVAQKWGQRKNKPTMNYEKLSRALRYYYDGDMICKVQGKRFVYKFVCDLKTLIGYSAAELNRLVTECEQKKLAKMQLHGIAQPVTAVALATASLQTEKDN
Summed up: as §1

The target of a further test is T4, ERG (Homo sapiens, UniProt P11308 1-479).
T4 sequence: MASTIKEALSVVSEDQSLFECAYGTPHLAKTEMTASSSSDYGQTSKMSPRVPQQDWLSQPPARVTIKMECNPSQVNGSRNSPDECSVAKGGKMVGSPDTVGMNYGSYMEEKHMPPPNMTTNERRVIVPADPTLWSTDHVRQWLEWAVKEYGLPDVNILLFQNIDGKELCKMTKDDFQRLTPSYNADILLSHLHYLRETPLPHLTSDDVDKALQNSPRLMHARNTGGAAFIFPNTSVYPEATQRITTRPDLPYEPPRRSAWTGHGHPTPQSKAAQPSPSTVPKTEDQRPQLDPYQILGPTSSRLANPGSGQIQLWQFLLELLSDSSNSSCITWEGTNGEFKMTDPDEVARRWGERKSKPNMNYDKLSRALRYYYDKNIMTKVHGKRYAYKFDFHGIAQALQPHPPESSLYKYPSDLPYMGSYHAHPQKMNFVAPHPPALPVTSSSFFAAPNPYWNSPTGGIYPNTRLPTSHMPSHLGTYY
Summed up:
as §1

In a further test the target is ELF1 (Homo sapiens, UniProt P32519 1-619). Summed up: as §1
The target in another test is T5, EHF (Homo sapiens, UniProt Q9NZC4 1-300).
T5 sequence: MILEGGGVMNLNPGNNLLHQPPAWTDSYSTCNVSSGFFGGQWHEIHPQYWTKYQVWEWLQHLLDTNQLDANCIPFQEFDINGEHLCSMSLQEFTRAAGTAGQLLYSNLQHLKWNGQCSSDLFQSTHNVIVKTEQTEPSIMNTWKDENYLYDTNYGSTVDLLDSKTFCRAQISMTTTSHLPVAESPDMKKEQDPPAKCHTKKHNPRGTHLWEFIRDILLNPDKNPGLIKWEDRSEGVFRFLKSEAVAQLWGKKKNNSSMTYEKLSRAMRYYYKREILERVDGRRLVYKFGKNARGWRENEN
The method in brief: as §1

For the next test, the target named is SPI1 (Homo sapiens, UniProt P17947 1-270). Summed up: as §1
The target of the next test is SPIB (Homo sapiens, UniProt Q01892 1-262). Summed up: as §1
The next test concerns the target T6, ELK3 (Homo sapiens, UniProt P41970 1-407).
T6 sequence: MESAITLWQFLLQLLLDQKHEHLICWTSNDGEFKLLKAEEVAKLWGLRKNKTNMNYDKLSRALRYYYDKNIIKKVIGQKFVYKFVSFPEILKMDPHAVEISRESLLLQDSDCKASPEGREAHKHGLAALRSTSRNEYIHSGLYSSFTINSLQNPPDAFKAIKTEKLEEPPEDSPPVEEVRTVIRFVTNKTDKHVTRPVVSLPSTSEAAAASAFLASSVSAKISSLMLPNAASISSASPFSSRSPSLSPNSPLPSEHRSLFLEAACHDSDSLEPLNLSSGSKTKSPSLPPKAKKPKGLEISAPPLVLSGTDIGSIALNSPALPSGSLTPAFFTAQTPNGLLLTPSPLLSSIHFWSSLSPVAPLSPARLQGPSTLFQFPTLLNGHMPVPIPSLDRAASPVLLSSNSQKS
Summed up:
as §1

The target in another test is T7, FEV (Homo sapiens, UniProt Q99581 1-238).
T7 sequence: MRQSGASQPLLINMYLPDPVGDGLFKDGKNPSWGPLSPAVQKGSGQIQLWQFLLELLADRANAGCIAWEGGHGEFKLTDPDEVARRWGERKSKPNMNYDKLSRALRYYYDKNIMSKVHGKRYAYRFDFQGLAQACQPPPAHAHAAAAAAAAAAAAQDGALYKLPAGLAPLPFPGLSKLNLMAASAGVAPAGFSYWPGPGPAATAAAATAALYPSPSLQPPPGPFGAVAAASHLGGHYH
The method in brief: as §1

The next test concerns the target ETV5 (Homo sapiens, UniProt P41161 1-510). The method in brief: as §1
A further test deals with T8, SPIC (Homo sapiens, UniProt Q8N5J4 1-248).
T8 sequence: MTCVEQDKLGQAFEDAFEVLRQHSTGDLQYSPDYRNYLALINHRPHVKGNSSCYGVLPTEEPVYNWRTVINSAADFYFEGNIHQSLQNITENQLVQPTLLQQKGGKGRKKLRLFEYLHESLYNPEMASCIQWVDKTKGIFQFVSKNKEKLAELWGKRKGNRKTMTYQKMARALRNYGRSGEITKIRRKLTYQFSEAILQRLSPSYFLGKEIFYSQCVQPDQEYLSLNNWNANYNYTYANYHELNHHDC
Summed up:
as §1

The target in another test is ELF4 (Homo sapiens, UniProt Q99607 1-663). The method in brief:
as §1

In another test the target is T9, ELK4 (Homo sapiens, UniProt P28324-2 1-405).
T9 sequence: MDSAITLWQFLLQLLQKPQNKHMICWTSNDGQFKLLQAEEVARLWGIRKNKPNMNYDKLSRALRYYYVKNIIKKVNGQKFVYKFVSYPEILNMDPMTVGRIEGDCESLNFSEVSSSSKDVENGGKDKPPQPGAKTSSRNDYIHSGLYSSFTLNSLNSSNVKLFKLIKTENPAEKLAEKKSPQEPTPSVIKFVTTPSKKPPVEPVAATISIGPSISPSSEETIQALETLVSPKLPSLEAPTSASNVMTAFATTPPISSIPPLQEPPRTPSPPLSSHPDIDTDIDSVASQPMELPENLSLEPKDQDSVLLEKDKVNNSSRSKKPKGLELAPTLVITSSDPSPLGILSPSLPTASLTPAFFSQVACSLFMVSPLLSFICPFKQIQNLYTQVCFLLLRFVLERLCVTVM
The method in brief:
as §1

For another test, the target named is T10, ETV2 (Homo sapiens, UniProt O00321 1-342).
T10 sequence: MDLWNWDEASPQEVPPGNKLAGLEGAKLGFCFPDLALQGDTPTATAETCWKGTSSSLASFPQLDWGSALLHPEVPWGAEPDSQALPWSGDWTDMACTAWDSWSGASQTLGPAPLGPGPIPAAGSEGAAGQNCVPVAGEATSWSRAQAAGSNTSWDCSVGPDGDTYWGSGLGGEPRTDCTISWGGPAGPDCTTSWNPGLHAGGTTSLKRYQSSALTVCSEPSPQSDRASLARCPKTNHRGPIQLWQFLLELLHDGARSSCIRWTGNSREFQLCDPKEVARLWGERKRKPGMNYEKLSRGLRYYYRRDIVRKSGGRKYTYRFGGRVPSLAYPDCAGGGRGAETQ
Summed up: as §1

For another test, the target named is T11, ELF3 (Homo sapiens, UniProt P78545 1-371).
T11 sequence: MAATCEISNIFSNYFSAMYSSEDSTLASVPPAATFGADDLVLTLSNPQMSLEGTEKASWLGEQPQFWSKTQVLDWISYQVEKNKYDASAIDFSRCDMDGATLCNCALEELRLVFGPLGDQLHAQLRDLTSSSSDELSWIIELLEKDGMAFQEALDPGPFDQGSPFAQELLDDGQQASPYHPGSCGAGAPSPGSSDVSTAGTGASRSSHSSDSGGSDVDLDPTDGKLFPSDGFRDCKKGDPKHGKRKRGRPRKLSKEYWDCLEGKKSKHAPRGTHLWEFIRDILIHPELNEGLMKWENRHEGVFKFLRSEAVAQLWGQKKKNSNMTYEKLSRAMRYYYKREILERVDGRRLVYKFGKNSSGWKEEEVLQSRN
Summed up:
as §1

A further test addresses CRX (Homo sapiens, UniProt O43186 1-299). The method in brief:
as §1

A further test deals with ETV1 (Homo sapiens, UniProt P50549 1-477). Summed up:
as §1

ELF1, sequence (P32519 whole entry): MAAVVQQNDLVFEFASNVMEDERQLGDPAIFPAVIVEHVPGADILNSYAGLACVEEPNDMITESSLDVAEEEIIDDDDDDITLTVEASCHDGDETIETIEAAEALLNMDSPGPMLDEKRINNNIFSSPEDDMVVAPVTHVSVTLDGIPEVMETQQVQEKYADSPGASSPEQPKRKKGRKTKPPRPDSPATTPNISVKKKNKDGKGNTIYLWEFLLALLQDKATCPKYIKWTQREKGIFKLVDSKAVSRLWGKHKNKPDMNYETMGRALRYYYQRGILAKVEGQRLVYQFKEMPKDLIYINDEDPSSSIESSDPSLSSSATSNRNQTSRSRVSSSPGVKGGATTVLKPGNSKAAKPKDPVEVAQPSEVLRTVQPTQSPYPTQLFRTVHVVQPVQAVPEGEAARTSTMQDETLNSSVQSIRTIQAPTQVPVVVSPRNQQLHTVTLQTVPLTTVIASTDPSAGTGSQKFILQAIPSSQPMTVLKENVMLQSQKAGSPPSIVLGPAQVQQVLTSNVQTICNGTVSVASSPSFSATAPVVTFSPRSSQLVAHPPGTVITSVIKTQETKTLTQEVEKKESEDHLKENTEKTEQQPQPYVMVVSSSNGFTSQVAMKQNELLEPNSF
ETV5, sequence (P41161 whole entry): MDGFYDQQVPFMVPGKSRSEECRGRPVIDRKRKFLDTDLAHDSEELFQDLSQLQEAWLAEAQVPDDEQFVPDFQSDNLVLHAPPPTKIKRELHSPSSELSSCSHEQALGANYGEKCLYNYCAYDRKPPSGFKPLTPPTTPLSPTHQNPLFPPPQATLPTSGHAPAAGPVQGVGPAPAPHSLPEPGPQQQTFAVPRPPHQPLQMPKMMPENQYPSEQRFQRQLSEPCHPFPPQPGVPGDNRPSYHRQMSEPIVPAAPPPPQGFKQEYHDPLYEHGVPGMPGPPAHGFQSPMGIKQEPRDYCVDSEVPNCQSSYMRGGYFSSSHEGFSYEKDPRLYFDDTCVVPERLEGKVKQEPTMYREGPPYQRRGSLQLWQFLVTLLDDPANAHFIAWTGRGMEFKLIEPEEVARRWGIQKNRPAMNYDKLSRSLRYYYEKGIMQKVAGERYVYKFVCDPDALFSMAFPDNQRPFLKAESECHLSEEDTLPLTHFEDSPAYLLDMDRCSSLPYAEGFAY
CRX, sequence (O43186 whole entry): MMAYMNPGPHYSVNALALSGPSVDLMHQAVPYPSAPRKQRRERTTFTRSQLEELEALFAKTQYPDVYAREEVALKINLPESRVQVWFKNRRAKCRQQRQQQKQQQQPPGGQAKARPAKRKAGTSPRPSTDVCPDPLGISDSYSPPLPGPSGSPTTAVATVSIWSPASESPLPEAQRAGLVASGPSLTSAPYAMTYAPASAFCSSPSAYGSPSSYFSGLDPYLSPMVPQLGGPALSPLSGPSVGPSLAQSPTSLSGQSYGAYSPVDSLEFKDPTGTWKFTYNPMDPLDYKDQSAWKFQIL
SPIB, sequence (Q01892 whole entry): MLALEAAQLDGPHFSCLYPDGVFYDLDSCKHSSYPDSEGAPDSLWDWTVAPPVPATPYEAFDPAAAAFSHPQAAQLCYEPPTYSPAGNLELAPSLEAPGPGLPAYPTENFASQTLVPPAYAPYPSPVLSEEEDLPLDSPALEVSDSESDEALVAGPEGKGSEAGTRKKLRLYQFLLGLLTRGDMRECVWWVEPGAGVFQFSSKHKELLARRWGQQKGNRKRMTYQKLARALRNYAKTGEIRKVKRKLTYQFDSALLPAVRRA
ETV1, sequence (P50549 whole entry): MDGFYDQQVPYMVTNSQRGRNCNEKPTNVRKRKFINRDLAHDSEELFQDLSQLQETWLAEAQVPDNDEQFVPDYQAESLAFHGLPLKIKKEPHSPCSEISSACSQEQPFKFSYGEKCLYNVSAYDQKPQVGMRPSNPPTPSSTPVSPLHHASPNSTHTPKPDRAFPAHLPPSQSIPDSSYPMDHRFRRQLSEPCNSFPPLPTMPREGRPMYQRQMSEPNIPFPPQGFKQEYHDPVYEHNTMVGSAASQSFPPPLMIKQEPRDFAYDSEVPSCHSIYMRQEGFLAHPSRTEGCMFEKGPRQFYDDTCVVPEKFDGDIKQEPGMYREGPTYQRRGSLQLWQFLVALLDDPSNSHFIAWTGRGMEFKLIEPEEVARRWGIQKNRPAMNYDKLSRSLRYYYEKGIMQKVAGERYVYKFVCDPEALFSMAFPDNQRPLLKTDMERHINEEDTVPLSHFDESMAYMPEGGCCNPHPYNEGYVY
ELF4, sequence (Q99607 whole entry): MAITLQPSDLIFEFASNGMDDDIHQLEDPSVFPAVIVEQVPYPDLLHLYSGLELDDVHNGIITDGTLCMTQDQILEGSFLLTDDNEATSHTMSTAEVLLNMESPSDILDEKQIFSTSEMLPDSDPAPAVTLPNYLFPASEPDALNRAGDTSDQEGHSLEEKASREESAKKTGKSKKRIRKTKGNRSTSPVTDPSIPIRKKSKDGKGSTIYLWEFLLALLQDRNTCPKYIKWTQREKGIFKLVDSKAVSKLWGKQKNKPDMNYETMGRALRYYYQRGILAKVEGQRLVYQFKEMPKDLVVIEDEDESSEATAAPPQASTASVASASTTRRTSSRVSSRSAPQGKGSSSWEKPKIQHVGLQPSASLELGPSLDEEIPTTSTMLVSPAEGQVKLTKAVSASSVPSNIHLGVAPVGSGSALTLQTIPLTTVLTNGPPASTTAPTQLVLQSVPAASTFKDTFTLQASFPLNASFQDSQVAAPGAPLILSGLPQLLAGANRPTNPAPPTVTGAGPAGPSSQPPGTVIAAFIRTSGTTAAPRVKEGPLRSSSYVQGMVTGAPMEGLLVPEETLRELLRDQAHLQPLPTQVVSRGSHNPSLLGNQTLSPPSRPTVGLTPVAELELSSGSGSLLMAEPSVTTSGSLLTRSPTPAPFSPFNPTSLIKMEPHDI

For TACCGC, the binding signal with FLI1 is 1.16 fold enrichment (6-mer frequency, TF over GST control); with ELK1, 1.07 fold enrichment (6-mer frequency, TF over GST control); in the test with GABPA, 1.02 fold enrichment (6-mer frequency, TF over GST control); in the test with ERG it was 1.08 fold enrichment (6-mer frequency, TF over GST control); in the test with ELF1, 1.02 fold enrichment (6-mer frequency, TF over GST control); with EHF, 1.11 fold enrichment (6-mer frequency, TF over GST control). For the same sequence, the binding signal is 1.19 fold enrichment (6-mer frequency, TF over GST control) in the test with SPI1; 1.09 fold enrichment (6-mer frequency, TF over GST control) with SPIB; 1.13 fold enrichment (6-mer frequency, TF over GST control) with ELK3; 1.13 fold enrichment (6-mer frequency, TF over GST control) with FEV; 1.06 fold enrichment (6-mer frequency, TF over GST control) with ETV5; 1.15 fold enrichment (6-mer frequency, TF over GST control) with SPIC. The binding signal in the test with ELF4 was 1.1 fold enrichment (6-mer frequency, TF over GST control); with ELK4, 1.14 fold enrichment (6-mer frequency, TF over GST control); with ETV2, 1.16 fold enrichment (6-mer frequency, TF over GST control); with ELF3, 1.23 fold enrichment (6-mer frequency, TF over GST control); with CRX, 1.03 fold enrichment (6-mer frequency, TF over GST control); with ETV1 it was 1.06 fold enrichment (6-mer frequency, TF over GST control).
For the sequence TACGGA, the binding signal is 1.26 fold enrichment (6-mer frequency, TF over GST control) with FLI1; 1.25 fold enrichment (6-mer frequency, TF over GST control) with ELK1; 1.21 fold enrichment (6-mer frequency, TF over GST control) with GABPA; 1.37 fold enrichment (6-mer frequency, TF over GST control) with ERG; 1.3 fold enrichment (6-mer frequency, TF over GST control) in the test with ELF1; 1.45 fold enrichment (6-mer frequency, TF over GST control) with EHF. Also, the binding signal with SPI1 was 1.56 fold enrichment (6-mer frequency, TF over GST control); with SPIB it was 1.48 fold enrichment (6-mer frequency, TF over GST control); with ELK3 it was 1.43 fold enrichment (6-mer frequency, TF over GST control); in the test with FEV, 1.26 fold enrichment (6-mer frequency, TF over GST control); with ETV5, 1.34 fold enrichment (6-mer frequency, TF over GST control); with SPIC, 1.21 fold enrichment (6-mer frequency, TF over GST control). Moreover, the binding signal was 1.25 fold enrichment (6-mer frequency, TF over GST control) in the test with ELF4; 1.15 fold enrichment (6-mer frequency, TF over GST control) with ELK4; 1.42 fold enrichment (6-mer frequency, TF over GST control) with ETV2; 1.42 fold enrichment (6-mer frequency, TF over GST control) in the test with ELF3; 1 fold enrichment (6-mer frequency, TF over GST control) in the test with CRX; 1.39 fold enrichment (6-mer frequency, TF over GST control) with ETV1.
